Measurements from PubChem BioAssay (NCI).
Several values for one entry are separate records, joined by “and”; a condition that tells them apart may be missing. Equal entries are not always repeated. This is part of a sample that, as a whole, favours compounds with a hit. Of some 83,000 tested, about 20% had one in any assay.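 The test compound was applied at a single concentration to cells in 96-well plates for 48 hours, and percent growth was recorded.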 Values without a mark were called inactive. Activity calls are given as the source filed them. Rule for the calls: active = growth percent below 10; inactive = the rest.

Columns and labels:
Assay in all cases: NCI-60 one-dose screen, 48 h (100 = growth as untreated, 0 = no growth, -100 = all killed)
Conditions in all cases: 10 µM unless noted
NCI/ADR-RES ovarian = tested on: NCI/ADR-RES ovarian
BT-549 breast = tested on: BT-549 breast
MDA-MB-435 melanoma = tested on: MDA-MB-435 melanoma
SW-620 colon = tested on: SW-620 colon
MCF7 breast = tested on: MCF7 breast
HCT-116 colon = tested on: HCT-116 colon
HCC-2998 colon = tested on: HCC-2998 colon
KM12 colon = tested on: KM12 colon
T-47D breast = tested on: T-47D breast

With `O=C(Cc1ccccc1)NC(O)C(Cl)(Cl)Cl` (configuration not stated) the growth (NCI/ADR-RES ovarian) was 107%, the growth (BT-549 breast) was 96.8% and the growth (MDA-MB-435 melanoma) was 109%. It also gave a growth (SW-620 colon) of 117%, a growth (MCF7 breast) of 93.1% and a growth (HCT-116 colon) of 107%. It also gave a growth (HCC-2998 colon) of 110% and a growth (KM12 colon) of 119%.

`O=C1C=C(N2CC2)c2ccccc2C1=O` was tested, and the growth (NCI/ADR-RES ovarian) was 62.7%, the growth (BT-549 breast) was 71.5% and the growth (MDA-MB-435 melanoma) was -78.8% (active). It also gave a growth (SW-620 colon) of 68.4%, a growth (MCF7 breast) of 41.5% and a growth (HCT-116 colon) of 63.4%. The growth (HCC-2998 colon) was 94% and the growth (KM12 colon) was 81.9%.

For `COc1ccc(N)cc1N`, the growth (T-47D breast) was 96.1%, the growth (BT-549 breast) was 112% and the growth (MDA-MB-435 melanoma) was 122%. The growth (SW-620 colon) was 107%, the growth (MCF7 breast) was 94.8% and the growth (HCT-116 colon) was 108%. It also gave a growth (HCC-2998 colon) of 119% and a growth (KM12 colon) of 99.7%.

Compound `O=C1c2ccccc2C(=O)N1N1CC1c1ccccc1` (configuration not stated) has a growth (NCI/ADR-RES ovarian) of 104%, a growth (BT-549 breast) of 99% and a growth (SW-620 colon) of 105%. It also gave a growth (MCF7 breast) of 84.1%, a growth (HCT-116 colon) of 95.4% and a growth (HCC-2998 colon) of 103%. The growth (KM12 colon) was 104%.

For `CC[PH+](CC)CC.O=COC1OC([S-])C(OC=O)C(OC=O)C1OC=O.[Au+]` (configuration not stated), the growth (NCI/ADR-RES ovarian) was 18.7%, the growth (BT-549 breast) was -80.8% (active) and the growth (SW-620 colon) was -76.3% (active). For the same compound, the growth (MCF7 breast) was -69.2% (active), the growth (HCT-116 colon) was -50.3% (active) and the growth (HCC-2998 colon) was -90% (active). The growth (KM12 colon) was -78.9% (active).

Compound `N#Cc1ccc(Cl)cc1` has a growth (NCI/ADR-RES ovarian) of 113%, a growth (SW-620 colon) of 103% and a growth (MCF7 breast) of 103%. For the same compound, the growth (HCT-116 colon) was 114%, the growth (HCC-2998 colon) was 123% and the growth (KM12 colon) was 115%.

`O=S(OO)c1cc(Cl)c(O)c(Cl)c1` (configuration not stated) was tested, and the growth (T-47D breast) was 87.6%, the growth (BT-549 breast) was 89.1% and the growth (MDA-MB-435 melanoma) was 97.1%. For the same compound, the growth (SW-620 colon) was 98.3%, the growth (MCF7 breast) was 78.6% and the growth (HCT-116 colon) was 105%. It also gave a growth (HCC-2998 colon) of 95.5% and a growth (KM12 colon) of 108%.

For `O=S(=O)(F)c1cccc(Cl)c1C[P+](c1ccccc1)(c1ccccc1)c1ccccc1`, the growth (NCI/ADR-RES ovarian) was 109%, the growth (BT-549 breast) was 106% and the growth (MDA-MB-435 melanoma) was 84.4%. It also gave a growth (SW-620 colon) of 100%, a growth (MCF7 breast) of 103% and a growth (HCT-116 colon) of 92.4%. It also gave a growth (HCC-2998 colon) of 99.4% and a growth (KM12 colon) of 102%.

Work on `CN1CCN(c2ccc(Cl)cc2)CC1` yielded a growth (T-47D breast) of 90%, a growth (BT-549 breast) of 83.2% and a growth (MDA-MB-435 melanoma) of 97.8%. The growth (SW-620 colon) was 46.5%, the growth (MCF7 breast) was 62.6% and the growth (HCT-116 colon) was 31.4%. It also gave a growth (HCC-2998 colon) of 105% and a growth (KM12 colon) of 100%.

`Cc1cc2c(cc1-c1ccnc(/C=C/C(=O)O)c1)C(C)(C)CCC2(C)C` gave a growth (NCI/ADR-RES ovarian) of 87.8%, a growth (BT-549 breast) of 64.5% and a growth (MDA-MB-435 melanoma) of 92.5%. It also gave a growth (SW-620 colon) of 95.9%, a growth (MCF7 breast) of 56% and a growth (HCT-116 colon) of 75.1%. The growth (HCC-2998 colon) was 103% and the growth (KM12 colon) was 86.3%.

For `O=P(O)(Nc1ccccc1)Nc1ccccc1`, the growth (NCI/ADR-RES ovarian) was 76.9%, the growth (BT-549 breast) was 100% and the growth (MDA-MB-435 melanoma) was 88.5%. The growth (SW-620 colon) was 86.2%, the growth (MCF7 breast) was 97.3% and the growth (HCT-116 colon) was 89.1%. For the same compound, the growth (KM12 colon) was 95.9%.

`Nc1ccc(P(=O)(O)O)cc1` was tested, and the growth (NCI/ADR-RES ovarian) was 93.1% and 102%, the growth (BT-549 breast) was 115% and 98.3% and the growth (SW-620 colon) was 103% and 106%. For the same compound, the growth (MCF7 breast) was 103% and 89.1%, the growth (HCT-116 colon) was 112% and 103% and the growth (HCC-2998 colon) was 100% and 96%. For the same compound, the growth (KM12 colon) was 109% and 99.6%.

In the case of `COc1ccc(O)c2c(=O)c3c(OC)cc4c(c3oc12)[C@@H]1C=CO[C@@H]1O4`, the growth (NCI/ADR-RES ovarian) is reported as 41.6%, the growth (BT-549 breast) is reported as 17.8% and the growth (MDA-MB-435 melanoma) is reported as 37.3%. The growth (SW-620 colon) was 64.6%, the growth (MCF7 breast) was -0.498% (active) and the growth (HCT-116 colon) was 52.2%. For the same compound, the growth (HCC-2998 colon) was -51.7% (active) and the growth (KM12 colon) was 12.5%.

Work on `COc1cc(-c2ccc(N)c(OC)c2)ccc1N` yielded a growth (T-47D breast) of 96.4%, a growth (BT-549 breast) of 95.6% and a growth (MDA-MB-435 melanoma) of 107%. The growth (SW-620 colon) was 100%, the growth (MCF7 breast) was 99.8% and the growth (HCT-116 colon) was 112%. For the same compound, the growth (HCC-2998 colon) was 124% and the growth (KM12 colon) was 101%.

Compound `NC(N)=NC(N)=Nc1ccc(Cl)cc1` has a growth (T-47D breast) of 109%, a growth (BT-549 breast) of 104% and a growth (MDA-MB-435 melanoma) of 101%. It also gave a growth (SW-620 colon) of 102%, a growth (MCF7 breast) of 103% and a growth (HCT-116 colon) of 109%. For the same compound, the growth (HCC-2998 colon) was 107% and the growth (KM12 colon) was 112%.

`CCCCS(=O)(=O)Cl` was tested, and the growth (NCI/ADR-RES ovarian) was 107%, the growth (BT-549 breast) was 104% and the growth (MDA-MB-435 melanoma) was 108%. For the same compound, the growth (SW-620 colon) was 112%, the growth (MCF7 breast) was 97.7% and the growth (HCT-116 colon) was 97.6%. The growth (HCC-2998 colon) was 124% and the growth (KM12 colon) was 114%.
